# Experiments:
# Test in all cases: DAPPL (digital affinity profiling via proximity ligation, sequencing); 10 mM Tris-HCl pH 7.5, 50 mM NaCl, 1 mM DTT, 4% glycerol, room temperature, 30 min; GST-TFs on glutathione beads, 16-mer random dsDNA library, 0.1% formaldehyde crosslink after washing; high values mean tight binding
# [1] = target: T1, FLI1 (Homo sapiens, UniProt Q01543 1-452); conditions: protein: recombinant; tags: N-terminal GST; dsDNA, one strand shown
# T1 sequence: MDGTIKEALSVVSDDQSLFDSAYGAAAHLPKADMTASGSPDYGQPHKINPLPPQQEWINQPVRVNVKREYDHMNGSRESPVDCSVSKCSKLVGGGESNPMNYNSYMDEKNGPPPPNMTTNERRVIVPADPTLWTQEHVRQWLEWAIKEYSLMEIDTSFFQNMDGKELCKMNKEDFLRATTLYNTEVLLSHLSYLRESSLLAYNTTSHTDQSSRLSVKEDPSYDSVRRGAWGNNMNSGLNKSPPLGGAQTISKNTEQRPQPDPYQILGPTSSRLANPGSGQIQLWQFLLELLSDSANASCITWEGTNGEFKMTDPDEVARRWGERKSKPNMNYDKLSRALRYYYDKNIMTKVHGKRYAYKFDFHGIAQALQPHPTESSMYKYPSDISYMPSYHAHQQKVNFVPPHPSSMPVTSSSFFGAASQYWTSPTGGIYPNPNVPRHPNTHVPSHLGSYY
# Outline: (§1)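 Binding signal is defined as a hexamer's read frequency for one factor over its frequency for the tag-only sample. To obtain reads, GST-fused human transcription factors were expressed in yeast, captured on glutathione beads, barcoded with DNA and pooled with that sample. Pools met 200 nmole of a 16-mer random double-stranded DNA library in Tris/NaCl/DTT/glycerol buffer for 30 min at room temperature before washing, 0.1% formaldehyde crosslinking, proximity ligation (BsaI/T4 ligase, 1 h, 37 °C), PCR and Illumina NextSeq500 sequencing.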
# [2] = target: T2, ELK1 (Homo sapiens, UniProt P19419 1-428); conditions: protein: recombinant; tags: N-terminal GST; dsDNA, one strand shown
# T2 sequence: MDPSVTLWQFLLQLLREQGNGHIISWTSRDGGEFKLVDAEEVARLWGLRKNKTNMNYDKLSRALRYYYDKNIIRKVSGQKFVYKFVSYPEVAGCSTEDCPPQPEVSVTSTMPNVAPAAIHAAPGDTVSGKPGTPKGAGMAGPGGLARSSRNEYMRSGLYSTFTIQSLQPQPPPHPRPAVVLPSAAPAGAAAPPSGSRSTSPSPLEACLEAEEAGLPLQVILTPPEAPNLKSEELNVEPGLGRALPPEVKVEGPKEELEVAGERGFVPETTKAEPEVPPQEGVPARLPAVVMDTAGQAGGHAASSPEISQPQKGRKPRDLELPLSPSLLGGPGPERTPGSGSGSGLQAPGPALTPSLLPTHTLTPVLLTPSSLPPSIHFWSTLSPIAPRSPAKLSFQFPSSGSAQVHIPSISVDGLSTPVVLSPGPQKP
# Outline: as §1
# [3] = target: T3, GABPA (Homo sapiens, UniProt Q06546 1-454); conditions: protein: recombinant; tags: N-terminal GST; dsDNA, one strand shown
# T3 sequence: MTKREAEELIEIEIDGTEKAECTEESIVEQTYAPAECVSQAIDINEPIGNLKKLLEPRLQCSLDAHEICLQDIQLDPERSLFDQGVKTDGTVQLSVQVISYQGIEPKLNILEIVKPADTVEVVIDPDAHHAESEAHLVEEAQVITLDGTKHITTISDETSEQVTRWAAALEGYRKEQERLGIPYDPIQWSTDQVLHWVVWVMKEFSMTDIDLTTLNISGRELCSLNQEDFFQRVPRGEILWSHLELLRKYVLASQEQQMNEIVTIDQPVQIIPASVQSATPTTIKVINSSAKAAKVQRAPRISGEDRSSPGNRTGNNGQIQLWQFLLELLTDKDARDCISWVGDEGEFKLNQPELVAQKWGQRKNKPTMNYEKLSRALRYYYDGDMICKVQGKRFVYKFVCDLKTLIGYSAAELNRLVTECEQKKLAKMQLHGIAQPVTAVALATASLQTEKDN
# Outline: as §1
# [4] = target: T4, ERG (Homo sapiens, UniProt P11308 1-479); conditions: protein: recombinant; tags: N-terminal GST; dsDNA, one strand shown
# T4 sequence: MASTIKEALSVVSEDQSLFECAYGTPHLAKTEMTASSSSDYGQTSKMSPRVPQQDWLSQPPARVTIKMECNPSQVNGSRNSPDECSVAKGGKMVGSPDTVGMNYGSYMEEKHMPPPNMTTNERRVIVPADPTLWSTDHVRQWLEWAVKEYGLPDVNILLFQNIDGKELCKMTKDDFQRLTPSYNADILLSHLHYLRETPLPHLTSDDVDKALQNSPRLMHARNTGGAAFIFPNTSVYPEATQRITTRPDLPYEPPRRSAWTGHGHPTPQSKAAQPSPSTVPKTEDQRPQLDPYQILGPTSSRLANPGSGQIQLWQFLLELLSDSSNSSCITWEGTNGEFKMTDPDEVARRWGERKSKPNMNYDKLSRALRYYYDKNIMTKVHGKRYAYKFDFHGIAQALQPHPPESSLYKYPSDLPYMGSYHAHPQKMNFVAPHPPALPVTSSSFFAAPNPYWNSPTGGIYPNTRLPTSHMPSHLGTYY
# Outline: as §1
# [5] = target: ELF1 (Homo sapiens, UniProt P32519 1-619); conditions: protein: recombinant; tags: N-terminal GST; dsDNA, one strand shown
# Outline: as §1
# [6] = target: T5, EHF (Homo sapiens, UniProt Q9NZC4 1-300); conditions: protein: recombinant; tags: N-terminal GST; dsDNA, one strand shown
# T5 sequence: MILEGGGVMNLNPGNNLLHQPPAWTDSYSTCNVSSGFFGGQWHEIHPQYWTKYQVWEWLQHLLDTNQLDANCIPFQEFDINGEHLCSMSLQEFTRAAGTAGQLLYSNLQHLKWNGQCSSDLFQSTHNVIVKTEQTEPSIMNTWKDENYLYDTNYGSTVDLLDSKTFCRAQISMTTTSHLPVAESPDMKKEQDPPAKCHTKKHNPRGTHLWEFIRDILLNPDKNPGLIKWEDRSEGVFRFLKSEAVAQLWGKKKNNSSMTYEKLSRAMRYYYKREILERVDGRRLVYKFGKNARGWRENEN
# Outline: as §1
# [7] = target: SPI1 (Homo sapiens, UniProt P17947 1-270); conditions: protein: recombinant; tags: N-terminal GST; dsDNA, one strand shown
# Outline: as §1
# [8] = target: SPIB (Homo sapiens, UniProt Q01892 1-262); conditions: protein: recombinant; tags: N-terminal GST; dsDNA, one strand shown
# Outline: as §1
# [9] = target: T6, ELK3 (Homo sapiens, UniProt P41970 1-407); conditions: protein: recombinant; tags: N-terminal GST; dsDNA, one strand shown
# T6 sequence: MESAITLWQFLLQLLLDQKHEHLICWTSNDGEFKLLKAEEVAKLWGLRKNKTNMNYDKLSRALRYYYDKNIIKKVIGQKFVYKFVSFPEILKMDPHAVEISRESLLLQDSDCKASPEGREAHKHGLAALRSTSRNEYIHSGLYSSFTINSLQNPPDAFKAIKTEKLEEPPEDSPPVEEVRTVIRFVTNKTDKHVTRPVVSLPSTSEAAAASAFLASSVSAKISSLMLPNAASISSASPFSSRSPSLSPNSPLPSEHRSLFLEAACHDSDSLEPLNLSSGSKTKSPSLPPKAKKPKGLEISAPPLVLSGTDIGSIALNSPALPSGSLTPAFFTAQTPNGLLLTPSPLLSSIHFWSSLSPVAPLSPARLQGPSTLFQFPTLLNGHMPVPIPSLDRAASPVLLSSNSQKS
# Outline: as §1
# [10] = target: T7, FEV (Homo sapiens, UniProt Q99581 1-238); conditions: protein: recombinant; tags: N-terminal GST; dsDNA, one strand shown
# T7 sequence: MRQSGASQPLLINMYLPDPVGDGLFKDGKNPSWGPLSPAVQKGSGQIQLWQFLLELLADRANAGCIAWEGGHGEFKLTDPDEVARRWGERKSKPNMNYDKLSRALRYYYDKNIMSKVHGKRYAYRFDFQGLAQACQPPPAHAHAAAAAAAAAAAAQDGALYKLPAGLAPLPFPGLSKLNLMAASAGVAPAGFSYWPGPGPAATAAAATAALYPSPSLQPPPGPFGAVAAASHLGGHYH
# Outline: as §1
# [11] = target: ETV5 (Homo sapiens, UniProt P41161 1-510); conditions: protein: recombinant; tags: N-terminal GST; dsDNA, one strand shown
# Outline: as §1
# [12] = target: HSF1 (Homo sapiens, UniProt Q00613 1-529); conditions: protein: recombinant; tags: N-terminal GST; chain copies: 3; dsDNA, one strand shown
# Outline: as §1
# [13] = target: T8, SPIC (Homo sapiens, UniProt Q8N5J4 1-248); conditions: protein: recombinant; tags: N-terminal GST; dsDNA, one strand shown
# T8 sequence: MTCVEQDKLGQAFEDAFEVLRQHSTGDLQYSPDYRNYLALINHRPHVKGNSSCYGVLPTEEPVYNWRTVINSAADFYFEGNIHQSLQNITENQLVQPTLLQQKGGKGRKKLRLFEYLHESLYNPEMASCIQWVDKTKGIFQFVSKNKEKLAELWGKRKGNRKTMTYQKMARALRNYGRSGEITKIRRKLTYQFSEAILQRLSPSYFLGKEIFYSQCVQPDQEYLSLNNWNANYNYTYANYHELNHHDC
# Outline: as §1
# [14] = target: ELF4 (Homo sapiens, UniProt Q99607 1-663); conditions: protein: recombinant; tags: N-terminal GST; dsDNA, one strand shown
# Outline: as §1
# [15] = target: T9, ELK4 (Homo sapiens, UniProt P28324-2 1-405); conditions: protein: recombinant; tags: N-terminal GST; dsDNA, one strand shown
# T9 sequence: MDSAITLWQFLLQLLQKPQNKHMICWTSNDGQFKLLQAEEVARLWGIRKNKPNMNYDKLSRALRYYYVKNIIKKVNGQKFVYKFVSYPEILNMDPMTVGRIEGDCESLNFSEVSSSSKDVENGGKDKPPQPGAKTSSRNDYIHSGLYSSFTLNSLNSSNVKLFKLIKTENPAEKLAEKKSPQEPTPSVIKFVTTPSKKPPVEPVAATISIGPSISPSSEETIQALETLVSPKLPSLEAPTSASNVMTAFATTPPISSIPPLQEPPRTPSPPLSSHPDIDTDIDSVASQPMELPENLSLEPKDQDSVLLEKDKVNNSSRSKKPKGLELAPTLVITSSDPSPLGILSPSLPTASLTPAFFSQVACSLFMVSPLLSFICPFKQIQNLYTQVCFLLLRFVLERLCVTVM
# Outline: as §1
# [16] = target: T10, ETV2 (Homo sapiens, UniProt O00321 1-342); conditions: protein: recombinant; tags: N-terminal GST; dsDNA, one strand shown
# T10 sequence: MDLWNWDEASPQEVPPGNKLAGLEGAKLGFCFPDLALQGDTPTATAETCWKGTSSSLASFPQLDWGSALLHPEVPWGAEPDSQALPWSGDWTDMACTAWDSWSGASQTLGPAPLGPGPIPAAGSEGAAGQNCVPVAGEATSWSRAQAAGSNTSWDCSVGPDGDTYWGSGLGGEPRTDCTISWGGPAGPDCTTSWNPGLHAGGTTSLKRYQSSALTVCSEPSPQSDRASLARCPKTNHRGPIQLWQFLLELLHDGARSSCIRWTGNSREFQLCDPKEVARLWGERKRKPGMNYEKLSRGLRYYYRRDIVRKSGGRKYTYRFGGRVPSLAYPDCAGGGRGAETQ
# Outline: as §1
# [17] = target: T11, ELF3 (Homo sapiens, UniProt P78545 1-371); conditions: protein: recombinant; tags: N-terminal GST; dsDNA, one strand shown
# T11 sequence: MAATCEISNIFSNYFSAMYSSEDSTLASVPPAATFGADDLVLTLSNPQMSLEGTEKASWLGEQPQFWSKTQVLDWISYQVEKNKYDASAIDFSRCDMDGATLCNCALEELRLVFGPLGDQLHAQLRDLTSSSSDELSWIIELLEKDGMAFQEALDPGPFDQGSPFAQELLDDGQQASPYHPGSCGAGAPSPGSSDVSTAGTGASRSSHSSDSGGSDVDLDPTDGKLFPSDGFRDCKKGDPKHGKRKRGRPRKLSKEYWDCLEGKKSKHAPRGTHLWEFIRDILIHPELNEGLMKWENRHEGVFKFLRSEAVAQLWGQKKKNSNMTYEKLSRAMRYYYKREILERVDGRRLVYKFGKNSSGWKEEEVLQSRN
# Outline: as §1
# [18] = target: CRX (Homo sapiens, UniProt O43186 1-299); conditions: protein: recombinant; tags: N-terminal GST; dsDNA, one strand shown
# Outline: as §1
# [19] = target: ETV1 (Homo sapiens, UniProt P50549 1-477); conditions: protein: recombinant; tags: N-terminal GST; dsDNA, one strand shown
# Outline: as §1
# Chain of CRX (O43186 whole entry): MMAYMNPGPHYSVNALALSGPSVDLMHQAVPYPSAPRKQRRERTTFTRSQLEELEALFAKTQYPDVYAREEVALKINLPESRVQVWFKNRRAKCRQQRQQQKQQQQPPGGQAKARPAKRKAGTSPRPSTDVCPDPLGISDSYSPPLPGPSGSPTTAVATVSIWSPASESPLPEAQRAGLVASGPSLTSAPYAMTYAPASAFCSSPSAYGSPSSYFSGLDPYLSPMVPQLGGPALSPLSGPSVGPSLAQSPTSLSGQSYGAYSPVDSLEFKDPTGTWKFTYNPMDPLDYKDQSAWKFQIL
# Chain of ELF4 (Q99607 whole entry): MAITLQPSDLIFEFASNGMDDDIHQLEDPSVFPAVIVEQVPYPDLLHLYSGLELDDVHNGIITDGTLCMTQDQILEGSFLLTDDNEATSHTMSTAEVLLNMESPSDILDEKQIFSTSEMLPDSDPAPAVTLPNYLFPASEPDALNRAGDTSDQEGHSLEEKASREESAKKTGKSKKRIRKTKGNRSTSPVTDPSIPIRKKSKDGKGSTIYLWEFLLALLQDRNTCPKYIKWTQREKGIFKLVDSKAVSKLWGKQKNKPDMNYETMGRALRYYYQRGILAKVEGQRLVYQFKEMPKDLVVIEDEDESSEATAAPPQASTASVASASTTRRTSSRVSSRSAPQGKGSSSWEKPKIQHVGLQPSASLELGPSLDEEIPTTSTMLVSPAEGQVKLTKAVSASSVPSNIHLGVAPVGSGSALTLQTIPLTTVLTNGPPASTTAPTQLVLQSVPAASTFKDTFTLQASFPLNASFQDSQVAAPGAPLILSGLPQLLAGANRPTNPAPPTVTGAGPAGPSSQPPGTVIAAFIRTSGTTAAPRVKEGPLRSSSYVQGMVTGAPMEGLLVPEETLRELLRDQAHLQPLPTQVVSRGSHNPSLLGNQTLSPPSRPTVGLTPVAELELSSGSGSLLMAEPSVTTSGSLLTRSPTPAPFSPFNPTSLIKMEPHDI
# Chain of ETV1 (P50549 whole entry): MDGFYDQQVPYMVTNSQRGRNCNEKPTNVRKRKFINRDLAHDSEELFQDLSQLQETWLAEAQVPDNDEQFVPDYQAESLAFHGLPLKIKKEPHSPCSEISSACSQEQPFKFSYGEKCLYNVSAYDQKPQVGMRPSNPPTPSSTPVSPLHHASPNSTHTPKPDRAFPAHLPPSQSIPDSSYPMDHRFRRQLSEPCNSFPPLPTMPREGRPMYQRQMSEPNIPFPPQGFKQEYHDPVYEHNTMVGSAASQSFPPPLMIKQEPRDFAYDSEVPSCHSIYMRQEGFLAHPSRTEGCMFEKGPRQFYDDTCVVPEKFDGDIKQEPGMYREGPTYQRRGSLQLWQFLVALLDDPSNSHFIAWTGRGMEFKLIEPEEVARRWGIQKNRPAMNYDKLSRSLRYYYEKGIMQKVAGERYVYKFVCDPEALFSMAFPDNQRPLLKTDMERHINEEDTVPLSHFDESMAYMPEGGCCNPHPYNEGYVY
# Chain of ETV5 (P41161 whole entry): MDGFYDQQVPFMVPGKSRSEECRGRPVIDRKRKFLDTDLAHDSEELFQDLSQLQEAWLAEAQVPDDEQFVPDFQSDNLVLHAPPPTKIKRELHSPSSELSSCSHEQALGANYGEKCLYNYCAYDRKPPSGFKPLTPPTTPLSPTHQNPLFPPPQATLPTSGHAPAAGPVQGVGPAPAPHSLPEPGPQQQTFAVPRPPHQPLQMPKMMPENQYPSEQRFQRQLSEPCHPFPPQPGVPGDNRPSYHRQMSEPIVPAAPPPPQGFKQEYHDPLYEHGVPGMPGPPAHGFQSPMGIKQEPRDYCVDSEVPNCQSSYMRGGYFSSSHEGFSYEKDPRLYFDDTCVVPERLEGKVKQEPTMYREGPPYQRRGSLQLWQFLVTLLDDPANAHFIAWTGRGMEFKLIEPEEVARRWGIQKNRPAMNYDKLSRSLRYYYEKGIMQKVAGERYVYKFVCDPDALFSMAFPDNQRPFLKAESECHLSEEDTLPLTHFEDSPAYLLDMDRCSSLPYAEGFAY
# Chain of ELF1 (P32519 whole entry): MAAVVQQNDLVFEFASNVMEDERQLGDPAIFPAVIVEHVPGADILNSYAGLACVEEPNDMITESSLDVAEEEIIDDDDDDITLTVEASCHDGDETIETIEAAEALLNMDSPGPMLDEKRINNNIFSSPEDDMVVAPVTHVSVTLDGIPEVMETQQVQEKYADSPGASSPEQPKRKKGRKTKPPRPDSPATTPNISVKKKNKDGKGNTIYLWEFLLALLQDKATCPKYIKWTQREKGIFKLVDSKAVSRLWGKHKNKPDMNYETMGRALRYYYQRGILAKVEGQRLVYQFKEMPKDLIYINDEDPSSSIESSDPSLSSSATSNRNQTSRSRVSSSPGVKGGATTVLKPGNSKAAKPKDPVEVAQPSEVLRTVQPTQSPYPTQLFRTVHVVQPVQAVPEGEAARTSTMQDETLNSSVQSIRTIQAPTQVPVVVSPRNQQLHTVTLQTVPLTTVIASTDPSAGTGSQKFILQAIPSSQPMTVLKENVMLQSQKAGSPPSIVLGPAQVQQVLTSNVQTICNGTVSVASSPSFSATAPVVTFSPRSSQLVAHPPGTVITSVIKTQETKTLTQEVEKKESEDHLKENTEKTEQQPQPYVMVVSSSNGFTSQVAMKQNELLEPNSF
# Chain of HSF1 (Q00613 whole entry): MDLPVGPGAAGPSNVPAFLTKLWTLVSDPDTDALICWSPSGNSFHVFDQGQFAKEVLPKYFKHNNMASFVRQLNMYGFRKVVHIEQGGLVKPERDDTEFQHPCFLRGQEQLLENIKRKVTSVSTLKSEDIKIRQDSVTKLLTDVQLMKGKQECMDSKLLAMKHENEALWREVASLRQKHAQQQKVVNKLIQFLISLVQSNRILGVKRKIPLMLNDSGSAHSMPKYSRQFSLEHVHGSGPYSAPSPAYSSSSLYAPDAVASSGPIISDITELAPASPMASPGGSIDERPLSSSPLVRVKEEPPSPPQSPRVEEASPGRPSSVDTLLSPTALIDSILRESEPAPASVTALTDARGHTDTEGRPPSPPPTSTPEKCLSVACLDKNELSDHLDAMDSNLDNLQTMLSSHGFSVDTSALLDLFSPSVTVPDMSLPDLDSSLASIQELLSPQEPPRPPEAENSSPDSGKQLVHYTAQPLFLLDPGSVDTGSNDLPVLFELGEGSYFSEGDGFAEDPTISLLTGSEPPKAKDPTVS
# Chain of SPIB (Q01892 whole entry): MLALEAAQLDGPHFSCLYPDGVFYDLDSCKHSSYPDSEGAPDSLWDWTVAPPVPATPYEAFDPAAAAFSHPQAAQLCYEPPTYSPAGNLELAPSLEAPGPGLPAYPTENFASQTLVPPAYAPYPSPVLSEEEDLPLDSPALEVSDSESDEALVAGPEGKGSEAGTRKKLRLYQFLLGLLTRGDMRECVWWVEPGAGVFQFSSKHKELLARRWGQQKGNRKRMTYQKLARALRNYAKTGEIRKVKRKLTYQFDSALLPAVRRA
sequence,measurement,setting,value
ATGGCA,binding signal,[1],"1.26 fold enrichment (6-mer frequency, TF over GST control)"
same,binding signal,[2],"1.22 fold enrichment (6-mer frequency, TF over GST control)"
same,binding signal,[3],"1.26 fold enrichment (6-mer frequency, TF over GST control)"
same,binding signal,[4],"1.27 fold enrichment (6-mer frequency, TF over GST control)"
same,binding signal,[5],"1.24 fold enrichment (6-mer frequency, TF over GST control)"
same,binding signal,[6],"1.35 fold enrichment (6-mer frequency, TF over GST control)"
same,binding signal,[7],"1.21 fold enrichment (6-mer frequency, TF over GST control)"
same,binding signal,[8],"1.19 fold enrichment (6-mer frequency, TF over GST control)"
same,binding signal,[9],"1.22 fold enrichment (6-mer frequency, TF over GST control)"
same,binding signal,[10],"1.44 fold enrichment (6-mer frequency, TF over GST control)"
same,binding signal,[11],"1.28 fold enrichment (6-mer frequency, TF over GST control)"
same,binding signal,[12],"1.1 fold enrichment (6-mer frequency, TF over GST control)"
same,binding signal,[13],"1.21 fold enrichment (6-mer frequency, TF over GST control)"
same,binding signal,[14],"1.2 fold enrichment (6-mer frequency, TF over GST control)"
same,binding signal,[15],"1.15 fold enrichment (6-mer frequency, TF over GST control)"
same,binding signal,[16],"1.31 fold enrichment (6-mer frequency, TF over GST control)"
same,binding signal,[17],"1.28 fold enrichment (6-mer frequency, TF over GST control)"
same,binding signal,[18],"1.11 fold enrichment (6-mer frequency, TF over GST control)"
same,binding signal,[19],"1.27 fold enrichment (6-mer frequency, TF over GST control)"
